Measurements reported in ChEMBL document CHEMBL1201862, “PubChem BioAssay data set” (2004).
Several values for one entry are separate records, joined by “and”; a condition that tells them apart may be missing. Equal entries are not always repeated.

Experiment: Mycobacterium tuberculosis growth inhibition, dose response, 7H9 media, purified and synthesized compounds, set 8 (AID 588447); call rule not given here
Format: functional

Q: With COc1ccc(N2CCN(C(=O)c3ccc(CNc4c(N5CCOCC5)c(=O)c4=O)cc3)CC2)cc1 as the compound, how does the IC90 read?
A: The IC90 was > 100 µM (active).

Q: Which IC90 does the source give for Cc1cccc(N2CCN(C(=O)c3ccc(CNc4c(N5CCC(C)CC5)c(=O)c4=O)cc3)CC2C)c1 (centres undefined) here?
A: Its IC90 is > 76.5 µM (active).

Q: With CCOC(=O)CSc1ncnc2c1cnn2-c1ccccc1 as the compound, how does the IC90 read?
A: Its IC90 is > 75.1 µM (active).

Q: For CC(=O)c1ccc(NC(=O)c2ccc(CNc3c(N4CCOCC4)c(=O)c3=O)cc2)cc1, which IC90 is on record?
A: The IC90 was > 100 µM (active).

Q: With CC(C)OC(=O)CSc1ncnc2c1cnn2-c1ccccc1 as the compound, how does the IC90 read?
A: Its IC90 is > 100 µM (active).

Q: Which IC90 does the source give for CC1CCN(C(=O)c2ccc(CNc3c(N4CCCC4)c(=O)c3=O)cc2)CC1 here?
A: Its IC90 is > 100 µM (active).

Q: Which IC90 does the source give for O=C(NCCc1ccc(Cl)cc1)c1ccc(CNc2c(N3CCOCC3)c(=O)c2=O)cc1 here?
A: The IC90 was > 100 µM (active).

Q: Which IC90 does the source give for CC1CC(C)CN(C(=O)C2CCC(CNc3c(N4CCCCC4)c(=O)c3=O)CC2)C1 (centres undefined) here?
A: Its IC90 is > 75 µM (active) and > 100 µM (active).

Q: For O=C(c1ccc(CNc2c(N3CCCC3)c(=O)c2=O)cc1)N1CCc2ccccc2C1, which IC90 is on record?
A: The IC90 was > 100 µM (active).

Q: For O=C(NCCc1ccc(Cl)cc1)C1CCC(CNc2c(N3CCCCC3)c(=O)c2=O)CC1 (centres undefined), which IC90 is on record?
A: Its IC90 is > 100 µM (active).

Q: For CC1CC(C)CN(C(=O)c2ccc(CNc3c(N4CCCC4)c(=O)c3=O)cc2)C1 (centres undefined), which IC90 is on record?
A: The IC90 was > 100 µM (active).

Q: Which IC90 does the source give for O=C(C1CCC(CNc2c(N3CCCCC3)c(=O)c2=O)CC1)N1CCCCC1 (centres undefined) here?
A: The IC90 was > 100 µM (active).

Q: Which IC90 does the source give for CC1CCCN(C(=O)c2ccc(CNc3c(N4CCCCC4)c(=O)c3=O)cc2)C1 (centres undefined) here?
A: The IC90 was > 100 µM (active).

Q: For CC1CCCN(C(=O)C2CCC(CNc3c(N4CCCCC4)c(=O)c3=O)CC2)C1 (centres undefined), which IC90 is on record?
A: Its IC90 is > 100 µM (active).
